Data from PubChem BioAssay AID504848 (National Center for Advancing Translational Sciences (NCATS), 2011).
Values joined by “and” are separate entries in the source; they are usually repeats but may differ in a detail not shown here. Identical values can stand only once. Hit rate of the full screen: of about 2,300 compounds, about 1,400 (61%) were called active. About 29% were inconclusive and are not listed. The set was probably picked from earlier hits. The list shows a part of the results. A number with no mark means an inactive call. Calls follow the shape of the dose curve; as a rule, active = well fitted inhibition curve with a large enough effect; inconclusive = small, poorly fitted or top-dose-only effect, or effect the other way; inactive = no such curve, though single readings can be large or run the other way.

Assay: Confirmation screen for delayed death inhibitors of the malarial parasite plastid, 96 hour incubation; also: nearly all actives have a fitted effect of over 60% in size
Conditions: P. falciparum luciferase growth in erythrocytes; series mostly up to 28.7 µM; activity change, negative = inhibition: at the top concentration
Procedure, shortened: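 Two-generation (96 h, 37 C) exposure of P. falciparum carrying an integrated firefly luciferase reporter in erythrocytes, 0.1% parasitemia and 2% hematocrit final, Albumax-supplemented RPMI. Luminescence decrease measures growth inhibition.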
% is scaled to controls: 0 for no effect and ±100 for the full control effect; potency is read from the fitted curve at half-maximal effect.

Compound | Potency | activity change, negative = inhibition [%]
COCCNC(=O)c1cccc(OC2CCN(Cc3cccc(SC)c3)CC2)c1 | 12.6 µM (active) | –
Cn1cc([N+](=O)[O-])c(C(=O)Nc2ccn(C34CC5CC(CC(C5)C3)C4)n2)n1 | – | -6.68
CCC(=O)N1CCc2cc(Br)cc(S(=O)(=O)NCc3ccco3)c21 | 12.6 µM (active) | –
CCOC(=O)c1c(NC(=O)CSc2c[nH]c3ccccc23)sc2c1CCCC2 | 12.6 µM (active) | –
CCOc1ccc2c(c1)C(c1ccccc1)=NNC(c1ccccc1)=N2 | 10 µM (active) | –
Cc1ccc(S(=O)(=O)Nc2cc(=O)[nH]c(SCc3ccc(Cl)cc3)n2)cc1 | 11.2 µM (active) | –
N#CC1=C(N)Oc2n[nH]c(-c3cccnc3)c2C1c1ccc([N+](=O)[O-])o1 (stereo not given) | 15.8 µM (active) | –
C=CCn1c(C)cc(C2=NNC(=NCc3ccccc3)SC2)c1C | 14.1 µM (active) | –
Cc1ccc(S(=O)(=O)Nc2ccc(C(=O)Nc3ccncc3)cc2)cc1 | 12.6 µM (active) | –
O=C(/C=C/c1ccccc1)c1ccc(NC2=NCCCS2)cc1 | 14.1 µM (active) | –
Cc1cccc(-n2c(C)cc(/C=N\NC(=O)c3cccs3)c2C)c1 | 12.6 µM (active) | –
CCC(CC)COC(=O)C1=C(C)NC(=O)NC1c1ccccc1Br (stereo not given) | 10 µM (active) | –
CCN(CC)Cc1cc2[nH]c3c4ccc(Cl)cc4ncc3c2cc1OC | 0.199 µM (active) | –
O=C(NC(=C(Cl)Cl)S(=O)(=O)c1ccc(Cl)cc1)c1ccccc1 | – | -22.7
CCOc1ccc(Cl)cc1C1=CC(=O)C[C@H](c2ccc(OC)cc2)C1 | 12.6 µM (active) | –
O=C(Nc1ccc(N2CCN(C(=O)c3ccccc3)CC2)cc1)c1ccc([N+](=O)[O-])o1 | 3.16 µM (active) | –
CC(C)C[C@H](NC(=O)c1[nH]cnc1C(=O)Nc1ccc(CNC(=O)OC(C)(C)C)cc1)C(=O)OC(C)(C)C | 4.47 µM (active) | –
Cc1ccc(S(=O)(=O)N(Cc2ccccc2)c2ccccc2C(=O)Nc2ccccc2C(=O)NCc2ccco2)cc1 | 2.24 µM (active) | –
COc1ccc(Nc2nnc(-c3ccc(C)cc3)c3ccccc23)cc1C(=O)N1CCCCC1 | 0.251 µM (active) | –
O=C(c1cccs1)N1CCCN(c2ncnc3scc(-c4ccccc4)c23)CC1 | 12.6 µM (active) | –
O=C(NCc1cccnc1)/C(=C\c1ccc(-c2cccc(Cl)c2)o1)S(=O)(=O)c1ccccc1 | 7.94 µM (active) | –
O=C(/C(=C/c1ccc(Cl)cc1)c1nc2ccccc2[nH]1)c1ccccc1 | 1.26 µM (active) | –
O=c1[nH]c(=O)n(Cc2ccco2)c2c1C(C(F)(F)F)(C(F)(F)F)N=C(CCc1ccccc1)N2 | 6.31 µM (active) | –

Compound | Potency | activity change, negative = inhibition [%]
Cc1nn(C(C)C(=O)NCCC2=CCCCC2)c(=O)c2nn(-c3ccccc3)c(C)c12 (stereo not given) | 11.2 µM (active) | –
CCCCN(CCCC)CCC(O)c1cc2c(Cl)cc(Cl)cc2c2cc(C(F)(F)F)ccc12 (stereo not given) | 39.8 nM (active) and 20 nM (active) | –
O=C1NC(=S)S/C1=C\C=C\c1ccc([N+](=O)[O-])o1 | 2 µM (active) | –
CC(NC(=O)CCl)c1ccccc1Br (stereo not given) | 0.794 µM (active) | –
O=C(/C=C/c1cccs1)Nc1sc2c(c1C(=O)O)CCCC2 | – | 1.27
CSc1ccccc1OCc1cc(C(=O)NCCn2ccnc2C)no1 | – | -21
Cc1ccc(S(=O)(=O)Nc2cccc3cccnc23)cc1 | 5.62 µM (active) | –
Cc1ccc(Cn2c(C)nc3c(c2=O)c2nc4ccccc4nc2n3Cc2ccco2)cc1 | 5.01 µM (active) | –
COC(=O)c1c(NC(=O)c2ccco2)sc2c1CC(C)(C)NC2(C)C | 14.1 µM (active) | –
CCOC(=O)c1c(C)sc2c1N(C(=O)CCl)c1cc(Cl)ccc1S2 | 2 µM (active) | –
Cc1ccc(-n2c(Cl)c(Cl)nc(Cl)c2=O)cc1 | 11.2 µM (active) | –
O=C(COC(=O)c1c2c(nc3ccccc13)CCN(Cc1ccccc1)C2)Nc1c(F)cccc1F | 5.01 µM (active) | –
COc1ccc(CCNC(=O)c2cc3c(=O)n4cccc(C)c4nc3n(Cc3ccco3)c2=N)cc1OC | 11.2 µM (active) | –
Clc1ccc2nnnc(-c3ccccc3)c2c1 | 3.55 µM (active) | –
Cn1c(CCN2CCCC2)nc2cc(NS(=O)(=O)c3ccc(Cl)cc3)ccc21 | 6.31 µM (active) | –
CCCCN(CCCNC(=O)c1ccc(CS(=O)(=O)c2ccc(OC)cc2)o1)Cc1ccccc1 | 5.01 µM (active) | –
O=C(c1ccc2c(=O)n3c(nc2c1)CCCCC3)N1CCN(c2ccc([N+](=O)[O-])cc2)CC1 | 6.31 µM (active) | –
Cc1cc(=O)n2nc(N3CCC(C(=O)NCc4ccc(F)cc4)CC3)sc2n1 | 8.91 µM (active) | –
CCOc1ccccc1CNC(=O)c1cc2oc3ccccc3c2n1C | 12.6 µM (active) | –
CCOC(=O)c1ccc(CNC(=O)c2cc(COc3ccccc3SC)on2)o1 | – | -8.32
COc1ccc(/C=C2\CN(Cc3ccccc3)C/C(=C\c3ccc(OC)c(O)c3)C2=O)cc1O | 0.708 µM (active) | –
CN1c2ccccc2-c2nc3ccccc3n2C1c1cccs1 (stereo not given) | 4.47 µM (active) | –
